system: Noggin (protein binding on small-molecule microarray); experiment: small molecules binding Noggin protein – biochemical, 635/667 nm fluorescence, primary screen (AID 1095); conditions: 635 nm fluorescence, higher = more signal;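 note: score merges 667 nm feature fluorescence with signal to noise over triplicate slides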

| SMILES | composite z-score |
| --- | --- |
| O=C(CS)NCCCCCNC(=O)[C@@H]1C[C@@H]2C(=O)N3CCC[C@H]3C(=O)N2[C@@H]1c1ccc(O)cc1 | -0.0286 |
| Cc1cc(C)c(C(O)C2C=CC3C(=O)N(c4ccccc4)C(=O)C3N2Nc2ccc([N+](=O)[O-])cc2)c(C)c1 (stereo not given) | 0.525 |
| C=C[C@H](C)[C@H](OC(=O)Nc1ccc(SC)cc1)c1ccc(O)c2ccccc12 | 0.174 |
| COC(=O)C(CC#Cc1ccc2c(c1)[C@]1(C(=O)N2)[C@H](C(=O)N2CCc3cc(OC)c(OC)cc3C2)[C@H]2C(=O)O[C@H](c3ccccc3)[C@H](c3ccccc3)N2[C@@H]1c1ccc(OCCO)cc1)C(=O)OC | 1.3 |
| COC(=O)[C@@]1(Cc2ccc(OC)cc2)[C@H]2c3cc(C(=O)N4CCCC4)n(CCc4ccc(O)c(OC)c4)c3C[C@H]2CN1C(=O)c1ccccc1 | -0.879 |
| O=C1N(CCS(=O)(=O)c2ccccc2)Cc2ccccc2C[C@@]12COC(c1ccc(OCCCO)cc1)=N2 | 0.982 |
| CC(C)C[C@H]1NC(=O)[C@H](C)NC(=O)[C@@]23C(=O)N[C@@H](Cc4ccccc4)C2[C@H](C)[C@@]2(C)O[C@H]2C3/C=C/C/C=C\CNC1=O (stereo not given in full) | -0.344 |
| COc1ccc([Si](C)(C)[C@H]2[C@H](CC(=O)N3CCC[C@H]3CO)O[C@@]3(C(=O)N(Cc4ccc(N5C(=O)c6cccc7cccc5c67)cc4)c4ccccc43)[C@@H]2C)cc1 | 1.11 |
| COc1cccc(C)c1NC(=O)O[C@H]1[C@H](OC(=O)Nc2ccccc2)[C@H](OC(=O)Nc2ccccc2)[C@@H](OC)O[C@@H]1CO | 0.203 |
| C=CCC(OC(C)=O)[C@@H]1[C@@H](N(Cc2ccc(-c3ccccc3)cc2)C(=O)c2cccc3ccccc23)c2cc(OCCCO)ccc2N1C(=O)c1ccc2ccccc2n1 (stereo not given in full) | -0.0394 |
| O=C1O[C@H](c2ccccc2)[C@H](c2ccccc2)N2[C@H]1[C@@H](C(=O)N1CCN(c3ncccn3)CC1)[C@]1(C(=O)Nc3ccc(C#CCCO)cc31)[C@H]2c1ccc(OCCO)cc1 | 1.47 |
| COC(=O)[C@@]1(Cc2ccccc2N=[N+]=[N-])N=C(c2ccc(OCCCO)cc2)O[C@H]1c1ccccc1 | 0.314 |

target: Neurogenic locus notch homolog protein 3 (Homo sapiens) (UniProt Q9UM47); experiment: small molecules binding NOTCH3 protein – biochemical, 635/667 nm fluorescence, primary screen (AID 1096); conditions: small-molecule microarray, 635 nm fluorescence, higher = more signal
Sequence (Q9UM47 whole entry, looked up): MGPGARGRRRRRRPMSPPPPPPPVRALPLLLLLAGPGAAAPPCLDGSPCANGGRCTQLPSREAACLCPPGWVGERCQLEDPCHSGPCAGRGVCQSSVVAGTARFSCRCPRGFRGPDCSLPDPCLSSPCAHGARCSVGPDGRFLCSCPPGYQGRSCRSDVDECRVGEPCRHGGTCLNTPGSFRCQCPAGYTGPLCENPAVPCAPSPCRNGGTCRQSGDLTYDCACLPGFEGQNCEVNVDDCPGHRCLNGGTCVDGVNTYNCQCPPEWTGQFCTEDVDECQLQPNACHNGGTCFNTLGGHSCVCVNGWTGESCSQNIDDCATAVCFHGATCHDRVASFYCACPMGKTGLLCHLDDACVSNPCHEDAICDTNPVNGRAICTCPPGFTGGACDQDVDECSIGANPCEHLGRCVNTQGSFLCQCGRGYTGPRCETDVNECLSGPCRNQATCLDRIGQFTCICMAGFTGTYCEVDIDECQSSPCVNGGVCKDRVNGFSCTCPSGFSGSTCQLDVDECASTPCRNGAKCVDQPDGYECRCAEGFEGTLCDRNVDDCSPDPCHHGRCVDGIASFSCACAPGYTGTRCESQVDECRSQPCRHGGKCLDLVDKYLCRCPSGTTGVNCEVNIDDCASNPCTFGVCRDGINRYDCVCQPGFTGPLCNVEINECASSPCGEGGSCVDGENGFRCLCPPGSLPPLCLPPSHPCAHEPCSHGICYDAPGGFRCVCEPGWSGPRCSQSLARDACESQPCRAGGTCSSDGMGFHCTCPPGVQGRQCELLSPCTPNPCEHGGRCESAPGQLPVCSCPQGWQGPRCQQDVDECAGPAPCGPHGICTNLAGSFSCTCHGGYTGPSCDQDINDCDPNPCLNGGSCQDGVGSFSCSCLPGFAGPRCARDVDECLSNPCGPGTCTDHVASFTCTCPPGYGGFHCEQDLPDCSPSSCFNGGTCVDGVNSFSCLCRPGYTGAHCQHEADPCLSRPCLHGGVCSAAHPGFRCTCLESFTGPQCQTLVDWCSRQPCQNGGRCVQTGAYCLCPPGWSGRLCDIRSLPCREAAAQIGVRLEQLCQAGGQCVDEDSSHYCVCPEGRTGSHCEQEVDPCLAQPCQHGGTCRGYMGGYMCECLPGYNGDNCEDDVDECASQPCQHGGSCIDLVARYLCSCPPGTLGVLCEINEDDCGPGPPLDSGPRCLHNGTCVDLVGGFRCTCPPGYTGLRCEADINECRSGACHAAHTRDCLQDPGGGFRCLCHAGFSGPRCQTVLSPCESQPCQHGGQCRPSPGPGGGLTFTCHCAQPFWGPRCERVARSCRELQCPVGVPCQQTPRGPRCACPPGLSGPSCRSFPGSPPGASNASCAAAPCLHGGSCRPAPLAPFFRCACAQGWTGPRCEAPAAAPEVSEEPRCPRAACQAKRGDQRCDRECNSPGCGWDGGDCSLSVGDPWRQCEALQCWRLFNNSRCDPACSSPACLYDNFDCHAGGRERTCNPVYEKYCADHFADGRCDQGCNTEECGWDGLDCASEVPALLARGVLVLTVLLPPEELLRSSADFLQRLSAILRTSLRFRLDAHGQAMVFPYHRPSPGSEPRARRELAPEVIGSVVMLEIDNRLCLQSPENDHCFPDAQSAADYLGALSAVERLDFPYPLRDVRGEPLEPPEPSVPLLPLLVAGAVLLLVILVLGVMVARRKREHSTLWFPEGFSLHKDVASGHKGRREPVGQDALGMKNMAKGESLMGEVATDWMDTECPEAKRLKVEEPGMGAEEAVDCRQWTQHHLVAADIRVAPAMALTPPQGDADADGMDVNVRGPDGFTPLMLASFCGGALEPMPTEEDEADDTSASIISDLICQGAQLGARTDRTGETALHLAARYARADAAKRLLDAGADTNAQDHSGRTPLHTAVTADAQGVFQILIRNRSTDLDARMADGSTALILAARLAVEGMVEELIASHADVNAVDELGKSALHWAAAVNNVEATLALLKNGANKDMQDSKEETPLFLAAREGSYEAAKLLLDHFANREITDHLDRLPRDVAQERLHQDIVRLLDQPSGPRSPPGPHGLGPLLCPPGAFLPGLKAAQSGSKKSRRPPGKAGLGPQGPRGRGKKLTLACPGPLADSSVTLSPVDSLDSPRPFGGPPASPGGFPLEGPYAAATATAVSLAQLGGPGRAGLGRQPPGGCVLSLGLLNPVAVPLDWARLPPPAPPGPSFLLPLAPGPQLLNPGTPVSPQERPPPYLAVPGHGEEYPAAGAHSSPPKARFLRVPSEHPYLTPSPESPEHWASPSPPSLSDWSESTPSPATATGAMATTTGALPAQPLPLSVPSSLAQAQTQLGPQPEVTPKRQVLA

| SMILES | composite z-score |
| --- | --- |
| COCC(=C=CC[C@@H](O)c1ccccc1OCCO)C[C@@H](O)c1ccccn1 | 0.88 |
| COc1ccc([Si](C)(C)[C@H]2[C@H](CCO)O[C@@]3(C(=O)N(Cc4cccc(N5CCOC5=O)c4)c4ccccc43)[C@@H]2C)cc1 | 1.14 |
| COC(=O)C(CC#Cc1ccc2c(c1)[C@]1(C(=O)N2)[C@H](C(=O)N2CCc3cc(OC)c(OC)cc3C2)[C@H]2C(=O)O[C@H](c3ccccc3)[C@H](c3ccccc3)N2[C@@H]1c1ccc(O)cc1)C(=O)OC | 1.09 |
| COc1ccc([Si](C)(C)[C@H]2[C@H](CCn3cc(CCO)nn3)O[C@@]3(C(=O)N(Cc4cccc(N5C(=O)c6cccc7cccc5c67)c4)c4ccccc43)[C@@H]2C)cc1 | 0.79 |
| C[C@H]1ON(c2ccccc2)[C@@H](c2ccccc2)[C@@H]1C(=O)N1C(=O)OC[C@@H]1c1ccccc1 | 0.848 |
| COc1ccc(C#Cc2ccc3c(c2)[C@]2(C(=O)N3)[C@H](C(=O)O)[C@H]3C(=O)O[C@H](c4ccccc4)[C@H](c4ccccc4)N3[C@@H]2c2ccc(OCCO)cc2)cc1 | 1.1 |
| C=CCC(OC(C)=O)[C@@H]1[C@@H](N(Cc2ccc(-c3ccccc3)cc2)C(=O)Cc2ccc(OC)cc2)c2cc(OCCCO)ccc2N1C(=O)c1ccc(-c2ccccc2)cc1 (stereo not given in full) | -0.255 |
| Cc1ccc(S[C@]2(C(=O)NCC(C)C)CC(=O)N(C3CCCCC3)[C@@H]2c2ccc(CO)cc2I)cc1 | 1 |
| COC(=O)C(CC#Cc1ccc2c(c1)[C@]1(C(=O)N2)[C@H](c2ccc(OCCO)cc2)N2[C@H](c3ccccc3)[C@H](c3ccccc3)OC(=O)[C@H]2[C@@H]1C(=O)O)C(=O)OC | 0.822 |
| [N-]=[N+]=NCc1ccccc1C[C@@]1(C(=O)NCCN2CCOCC2)N=C(c2ccc(OCCCO)cc2)O[C@@H]1c1ccccc1CN=[N+]=[N-] | 1.08 |
| C[C@]12C(=O)N(CCCO)[C@@H]3C(=O)N(c4ccc(Cl)cc4)CC=CC31O[C@@H]1/C=C\CCCOC(=O)C12 (stereo not given in full) | -0.123 |
| CCCCC(O)C1C=CC2C(=O)N(Cc3ccccc3)C(=O)C2N1n1cnnc1 (stereo not given) | 0.62 |
| Cc1ccccc1C(O)C1C=CC2C(=O)N(C)C(=O)C2N1Nc1ccc([N+](=O)[O-])cc1[N+](=O)[O-] (stereo not given) | 1.08 |

Reference: PubChem BioAssay
